The structures appear in SMILES notation. In all, about 1,300 compounds went through this assay and about 25 (2%) were called active. Inconclusive results (about 9%) are left out. Many of the other results were omitted from the sample, so actives are more common in it than they were. Values without a mark were called inactive. Calls come from the whole dose curve; as a rule, active = well fitted activation curve with a large enough effect; inconclusive = small, poorly fitted or top-dose-only effect; inactive = flat fitted curve, though single readings scatter.
Potency is the fitted concentration of half-maximal effect.

The target of this test is Glucagon-like peptide 1 receptor (Homo sapiens) (UniProt P43220). The test can be described thus: qHTS of GLP-1 Receptor Agonists: Hit Validation. For activation: % of control where 0% means no effect. The note with it: HEK293 GLP-1R, cAMP-response luciferase, 4-6 h; series mostly up to 46.1 µM; activation: at the top concentration. The method, boiled down: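 Luminescence from a cAMP-responsive luciferase reporter was read 12 min after detection reagent at RT. Before that, HEK293 cells stably expressing GLP-1R plus reporter, seeded 12 h earlier, were exposed to compound for 4-6 hr at 37 deg C.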
Glucagon-like peptide 1 receptor (Homo sapiens), sequence (P43220 whole entry, looked up): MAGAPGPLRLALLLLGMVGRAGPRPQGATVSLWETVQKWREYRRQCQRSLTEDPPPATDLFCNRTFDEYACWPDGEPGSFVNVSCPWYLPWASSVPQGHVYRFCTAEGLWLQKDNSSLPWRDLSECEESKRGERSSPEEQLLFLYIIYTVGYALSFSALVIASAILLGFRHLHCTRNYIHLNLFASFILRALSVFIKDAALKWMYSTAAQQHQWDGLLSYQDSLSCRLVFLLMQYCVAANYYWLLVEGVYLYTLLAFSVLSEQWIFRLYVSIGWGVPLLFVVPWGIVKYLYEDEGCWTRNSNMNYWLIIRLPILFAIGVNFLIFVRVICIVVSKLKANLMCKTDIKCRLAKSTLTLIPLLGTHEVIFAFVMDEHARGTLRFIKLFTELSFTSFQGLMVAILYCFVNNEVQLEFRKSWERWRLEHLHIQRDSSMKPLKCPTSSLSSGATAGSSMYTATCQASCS
In the case of `CCOc1ccc(Oc2c(/C=N/NC(N)=O)c(C)nn2-c2ccccc2)cc1`, the “activation” value is 16%. On the same count and under the same terms, with `COc1ccccc1Nc1nc(Cl)nc(Nc2ccccc2OC)n1` the figure was 7.81%; with `COc1cc(SC)ccc1C(=O)OCc1nc2ccsc2c(=O)[nH]1`, 3.67%; with `O=c1ccc2ccc(OCCOc3cccc(Cl)c3)cc2o1`, 6.88%. Take `CCOC(=O)c1sc(NC(=O)C2=COCCO2)c(C#N)c1C`: the “activation” value was 1.43%. In the case of `COc1cccc(C2CC(=O)Nc3cc(OC)c(OC)c(OC)c32)c1OC` (stereo not drawn), the “activation” value was 0.189%. As to `CCN1CCN(c2nc3sc4c(c3c3ncnn23)CC(C)CC4)CC1` (stereo not drawn), the “activation” value is 5.78%. Turning to `CCOc1ccc(-c2nnc3n2N=C(c2ccc(OC)cc2)CS3)cc1`, the “activation” value was 8.96%. Still for that read-out and setting: with `Cc1ccccc1Nc1nc(N)nc(-c2oc3ccccc3c2C)n1` the figure was 23.8%. On to `CC(=O)Nc1cc(-c2ccccc2Cl)cn2c(-c3ccc(S(C)(=O)=O)cc3)cnc12`, for which the “activation” value is 26.3%. Still for that read-out and setting: with `CC(OC(=O)c1ccc2ncsc2c1)C(=O)NC1CCCCC1C` (stereo not drawn) the figure was 2.27%.

With `COC(=O)Cc1c(C)c2ccc(OCc3nn[nH]n3)cc2oc1=O`, the “activation” value is -0.628%. In the case of `COc1cc(C#Cc2ccc3cc(CCO)oc(=O)c3c2)cc(OC)c1`, the “activation” value was 29.7%. In the case of `CCOC(=O)/C(C#N)=C/Nc1cc(OC)ccc1OC`, the “activation” value is 2.12%. Take `Cc1ccc(NC(=O)Nc2ccc([N+](=O)[O-])cc2)nc1`: the “activation” value was -0.803%. Take `CC(=O)Nc1ccc(NC(=O)c2cc(C3CC3)nc3c2cnn3C(C)C)cc1`: the “activation” value is 2.18%. Regarding `COc1ccc(C2=Nn3c(nnc3-c3ccco3)SC2)cc1`, the “activation” value is 7.18%. Same read-out and setting: next, `COc1cc(SC)ccc1C(=O)Nc1ccccc1`: 2.97%; `CCCOc1ccc2c(=O)c(-c3cc(C(=O)OC)oc3C)c(C)oc2c1`: 0.445%; `COc1ccccc1Nc1cc(C(=O)NCc2cccnc2)c2ccccc2n1`: 1.83%.

In the case of `COc1ccc(C(=O)NCC2(c3ccc(OC)c(OC)c3)CCCC2)cc1OC`, the “activation” value is 14.5%. The same measure, in the same setting: next, `COc1cccc(C(C)(O)c2nc(-c3ccc(OC)c(OC)c3)cs2)c1` (stereo not drawn): 12%; `CCOC(=O)c1sc2nc(OCc3cccnc3)cc(C)c2c1N`: 9.79%; `O=c1[nH]nc(-c2ccc(NCCO)c([N+](=O)[O-])c2)c2ccccc12`: 13.2%.

With `Oc1ccccc1/C=N/N1CCN(c2ccccn2)CC1`, the “activation” value is -0.352%. The same measure, in the same setting: with `COC(=O)CSc1ncnc2scc(-c3ccccc3)c12` the figure was 8.75%.

As for `COc1ccc(Cc2noc(-c3ccc(OC)c(OC)c3)n2)cc1OC`, the “activation” value is 7.14%.

As to `COCCNc1nc(Nc2ccc(C)cc2C)c2sccc2n1`, the Potency is 9.2 µM (active). Consider `COc1ccc(C2=Nn3c(nnc3-c3ccccc3OC)SC2)cc1OC`, for which the Potency is 5.8 µM (active). `CCCCn1c(=NC(=O)c2cccnc2)c(C(=O)OCC)cc2c(=O)n3ccccc3nc21`: the “activation” value is 7.86%. Same read-out and setting: with `CCN(CC)c1nc(OC)nc(-n2nnc(C(C)=O)c2C)n1` the figure was 0.606%; with `Cc1c(C(=O)N(C)C(C)c2ccccn2)oc2c(F)cccc12` (stereo not drawn), 2.69%; with `CCC(=O)Nc1sc2c(c1C#N)CCCCC2`, 0.438%.

For `CCn1nc(NC(=O)c2cccnc2)c2cc3ccccc3nc21`, the Potency is 20.6 µM (active). Regarding `CCOC(=O)c1c(C)n(-c2ccccc2)c2ccc(OCCN(C)C)cc12`, the “activation” value is 1.98%. In the case of `COc1ccc(-c2cc(C(=O)N3CCCC(C(F)(F)F)C3)c3ccccc3n2)cc1OC` (stereo not drawn), the “activation” value is 7.08%. Still for that read-out and setting: next, `O=c1c2c3c(sc2nc(NCCO)n1Cc1ccco1)CCCCC3`: 6.54%; `CCc1ccc(C(=O)COC(=O)c2cc([N+](=O)[O-])ccc2NCCO)cc1`: 11%. Still for that read-out and setting: next, `CN(C)c1ccc(N=Nc2ccccc2C(=O)OCC(=O)Nc2ccccc2C(F)(F)F)cc1`: 4.63%; `C=CCOc1nc2c(c(=O)n(C)c(=O)n2C)n1Cc1ccccc1Cl`: 4.97%; `CCOC(=O)c1c(C)c(C(=O)N2CCCCCC2)c(C)n1C`: 2.73%. Still for that read-out and setting: next, `C=CCSc1nc2c(c(=O)[nH]c(=O)n2C)n1CC`: 6.88%; `N#C/C(=C\c1ccc(N2CCOCC2)c([N+](=O)[O-])c1)c1nc2ccccc2[nH]1`: 4.71%.

As to `COc1ccc(-c2cnc3c(NC=O)cc(-c4ccccc4OC)cn23)cc1OC`, the Potency is 8.2 µM (active).

In the case of `COCCNc1nc(Nc2ccccc2Cl)c2sccc2n1`, the “activation” value is 7.08%. As for `CCOC(=O)c1sc(NC(=O)/C=C/c2cnn(CC)c2C)c(C(=O)OCC)c1C`, the “activation” value is 4.5%. On the same count and under the same terms, with `COc1cc2c(cc1OC)C1=C(C#N)CCC(=NC(=O)c3ccc(Cl)cc3)N1CC2` the figure was 14.6%; with `COC(=O)c1ccc(CSc2nnc3nc(C)cc(C)n23)cc1`, 7.79%; with `COc1cccc(/C=C/C(=O)Nc2ccc(N3CCOCC3)cc2)c1OC`, 0.215%. Regarding `CCCc1cc(-c2ccc(O)c(OCC)c2)c(C#N)c(N)n1`, the “activation” value was 10.5%. The same measure, in the same setting: with `COc1ccc(-c2cc(C3CC3)nc(N)c2C#N)cc1` the figure was 3.1%.

As for `COc1cc2c(cc1OC)CN(C(=O)c1ccc(S(=O)(=O)N(C)c3ccccc3)cc1)CC2`, the “activation” value is 16.1%.

Turning to `Cc1c(C)n(Cc2ccccc2)c2ncnc(NCCO)c12`, the “activation” value was -0.311%.
